In PubChem BioAssay (EPA / NIEHS):
Calls of active or inactive are those of the source. The calls were made as follows: active = hit-call score of the fitted dose curve at least 0.9, where 1 is the maximum; inactive = score below 0.9.

Experiment: CEETOX_H295R_OHPROG: CeeTox H295R High-throughput Steroidogenesis Assay for OH-Progesterone (OHPROG) (AID 2283435)
Details: actives raise or lower the signal
Experimental: CEETOX_H295R is a cell-based, multiplexed-readout assay that uses H295R, a human adrenal gland cell line, with measurements taken at 48 hours after chemical dosing in a 96-well plate.CEETOX_H295R_OHPROG is one of 23 assay component(s) measured or calculated from the CEETOX_H295R assay. It is designed to make measurements of hormone induction, a form of inducible reporter, as detected with absorbance signals by HPLC-MS-MS technology.Data from the assay component CEETOX_H295R_OHPROG was analyzed into 1 assay endpoint. This assay endpoint, CEETOX_H295R_OHPROG, was analyzed with bidirectional fitting relative to DMSO as the negative control and baseline of activity. Using a type of inducible reporter, gain or loss-of-signal activity using HPLC-MS-MS was used to understand synthesis of 17alpha-hydroxyprogesterone in H295R cell line at 48hr of chemical exposure. To generalize the intended target to other relatable targets, this assay endpoint is annotated to the steroid hormone intended target family, where the subfamily is progestagens.
Cell culture and media preparation procedures were conducted in accordance with OECD Test No. 456 guidelines, with minor modifications. H295R cells (ATCC CRL-2128) were expanded for 5 passages and frozen in batches in liquid nitrogen. Prior to the steroidogenesis assay, H295R cells were thawed and passed at least 4 times. The maximum passage was 10. Cells were maintained in a 1:1 mixture of DMEM/F12 supplemented with 5ml/L ITS+ Premix (BD Bioscience) and 12.5 ml/L Nu-Serum (BD Bioscience). After seeding cells into 96-well plates at 50-60% confluency, cells were allowed to adhere overnight. Prior to chemical testing, culture medium was replaced with 175 uL medium containing 10 uM forskolin to stimulate steroidogenesis for 48 hours. Following prestimulation, forskolin medium was replaced with medium containing test chemical solubilized in DMSO (ensuring a final concentration of 0.1% DMSO). Test chemicals were incubated for 48 hours, then the medium was removed and split into 2 vials containing approximately 75uL each, and stored at -80 C prior to hormone analysis. For steroid quantification, media samples were shipped to OpAns, LLC (Durham, NC) on dry ice, and samples were thawed to room temperature prior to liquid-liquid extraction. Steroid hormones were extracted from media samples using methyl tertbutyl ether (MTBE). An extra derivatization with dansyl chloride was included for estrogen (estrone and estradiol) detection only. Steroid hormones were separated by HPLC, eluted using a reverse phase C18 gradient with electrospray positive ionization, followed by quantification by tandem mass spectrometry (MS/MS). Data were acquired on a MassHunter Workstation Acquisition version B03.01 (Agilent Technologies, Inc.) and processed using MassHunter Quantitative Analysis for QQQ. Accuracy was determined for each hormone analyte from 3 standards to determine upper and lower limits of quantification (ULOQ and LLOQ, respectively) using a 7-point standard curve. Precision and accuracy of the extraction and quantification methods were calculated as the percent relative standard deviation (%RSD) of the spiked standards and percent spiked standard recovered, respectively. […] Test medium was removed following chemical exposure, and cell viability was evaluated in the same wells by MTT. MTT procedures were as follows: after removal of test medium, 500 uL of 0.5 mg/ml of 3-[4,5-dimethylthiazol-2-y]2,5-diphenyltetrazoliumbromide solution was added to the cells. Following a 4-hour incubation at 37 C and 5% CO2 to allow formazan-crystal formation, the MTT solution was removed and blue formazan salt crystals were solubilized using 500uL anhydrous isopropanol with shaking for 20 minutes. Absorbance was read at 570 and 650nm using a Packard Fusion microplate reader. Background correction of absorbance units was used to determine percent change relative to controls. […]

SMILES | outcome | AC50
O=C(O)c1ccc([N+](=O)[O-])cc1 | inactive | –
Nc1ccc(F)c([N+](=O)[O-])c1 | – | 37.7 µM (active)
NC(=O)Nc1ccc(Cl)cc1 | inactive | –
Cc1cccc(C)c1C | inactive | –
c1ccc(CCCc2ccccn2)cc1 | inactive | –
C=CC(C)(C)O | inactive | –
O=C(O)C[C@H](O)C[C@H](O)/C=C/c1c(C2CC2)nc2ccccc2c1-c1ccc(F)cc1 | – | 0.0582 µM (active)
CSc1nc(NC2CC2)nc(NC(C)(C)C)n1 | inactive | –
CC1(C)[C@H](C(=O)OCc2cccc(Oc3ccccc3)c2)[C@@H]1C=C(Cl)Cl | inactive | –
COc1cc2ncnc(Nc3cccc(Cl)c3)c2cc1OC | inactive | –
CC(C)c1cccc(O)c1 | – | 39 µM (active)
C#C[C@]1(O)CC[C@H]2[C@@H]3CCC4=Cc5oncc5C[C@]4(C)[C@H]3CC[C@@]21C | – | 0.871 µM (active)
C=CCOc1nc(OCC=C)nc(OCC=C)n1 | inactive | –
CC(C)=CCCC(C)=CCCC(C)=CCO | – | 31.5 µM (active)
O=c1cc(-c2ccccc2)oc2cc(O)cc(O)c12 | – | 16.6 µM (active)
Cc1ccc2n[nH]nc2c1 | inactive | –
Nc1cc([N+](=O)[O-])ccc1Cl | – | 39.3 µM (active)
